DT40 TDP1 no CPT: qHTS for Inhibitors of human tyrosyl-DNA phosphodiesterase 1 (TDP1): qHTS in cells in absence of CPT. DT40 Tdp1-/- hTDP1 cells, no CPT, ATP luminescence, 48 h. Potency, µM (highest dose often 46.2 µM), usual class: inhibitors. hit rate 15% among 420,000. AID 686978, 2013; note: nearly all actives have a fitted effect of over 55% in size
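A cellular qHTS used chicken DT40 cells lacking endogenous Tdp1 but carrying stably transfected human TDP1. Compounds were applied without camptothecin, and cell growth kinetics were judged by ATP-dependent luminescence after ≥48 hr.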
TDP1 cell CPT: DT40-hTDP1 cell growth loss with CPT | chicken DT40 Tdp1-/-;hTDP1 cells + 20 nM CPT, ATP luminescence, 48 h | Potency, µM (doses to about 46.2 µM), most hits filed as inhibitors | hit rate 12% among 420,000 | AID 686979; note: nearly all actives have a fitted effect of over 55% in size
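Chicken DT40 Tdp1-/- cells complemented with human TDP1, 400 cells/well, exposed to compounds plus 20 nM camptothecin for at least 48 h at 37 C; viability read as ATP content by CellTiter-Glo luminescence.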
12-LOX inh: ALOX12 (human) lipoxygenase inhibition | hit rate 1.1% among 580,000 | purified 12hLO, xylenol orange hydroperoxide absorbance | Potency, µM (titrated, usually from 108 µM), usual class: inhibitors
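Hydroperoxide product was detected by ferrous iron/xylenol orange as the 573 to 405 nm absorbance ratio. Arachidonic acid at 40 uM (final) was turned over for 30 min at room temperature by 150 nM human 12hLO, pH 7.0 Hepes buffer, after 15 min compound preincubation.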
VP16 counter: inhibits Gal4-VP16 luciferase reporter, ROR gamma counter-screen; hit rate 3.5% among 310,000; Potency, µM (doses to about 53.6 µM), actives largely listed as inhibitors; Drosophila S2 Gal4-VP16 UAS-luciferase, luminescence, 20 h;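 note: Gal4-VP16 expression switched on by copper sulfate through the metallothionein promoter; nearly all actives have a fitted effect of over 50% in size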
RORgamma inh: ROR gamma (mouse) transcription inhibition; hit rate 5.4% among 310,000; Drosophila S2 Gal4-RORgamma UAS-luciferase reporter, 20 h; P51450; Potency, µM (highest dose often 53.6 µM), hits mostly inhibitors; note: nearly all actives have a fitted effect of over 60% in size
Target sequence (P51450 whole entry, looked up, the tested form may be a part): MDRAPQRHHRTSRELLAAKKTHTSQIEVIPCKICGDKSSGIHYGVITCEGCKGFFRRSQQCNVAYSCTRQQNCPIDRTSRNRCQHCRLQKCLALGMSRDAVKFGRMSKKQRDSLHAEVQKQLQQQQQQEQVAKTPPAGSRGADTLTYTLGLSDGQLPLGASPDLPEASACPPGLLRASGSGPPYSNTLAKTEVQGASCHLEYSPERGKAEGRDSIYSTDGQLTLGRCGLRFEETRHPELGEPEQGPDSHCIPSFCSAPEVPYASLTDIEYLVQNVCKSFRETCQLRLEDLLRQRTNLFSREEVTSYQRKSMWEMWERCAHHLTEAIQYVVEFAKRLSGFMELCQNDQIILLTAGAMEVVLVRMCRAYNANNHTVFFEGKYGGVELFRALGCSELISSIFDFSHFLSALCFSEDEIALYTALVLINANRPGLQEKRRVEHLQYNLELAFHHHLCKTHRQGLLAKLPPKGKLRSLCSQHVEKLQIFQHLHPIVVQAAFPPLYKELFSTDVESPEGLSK
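Drosophila S2 cells stably expressing Gal4-DBD/mouse RORγ fusion under metallothionein promoter plus UAS-luciferase; compound 1 h, then 700 uM CuSO4 induction for 20 h at ambient temperature; inhibition read as reduced luminescence.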
ELG1 DNA repair: blocks ELG1-dependent DNA repair in HEK293T cells | HEK293T ELG1-luciferase reporter, luminescence, 16 h; DNA damage induced by 5-fluorouridine | Potency, µM (doses to about 46.1 µM), usual class: inhibitors | hit rate 2.3% among 330,000; note: nearly all actives have a fitted effect of over 55% in size
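Step one: seed 2,000 cells per well. Step two: pin-transfer compound or DMSO alongside 5-fluorouridine. Step three: incubate 16 hr, 37 °C, 5% CO2. Step four: add ONE-Glo, wait 30 min, read luminescence.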
Each line names hits and unclear results; the compound was inactive in the other large screens. An excerpt weighted towards active compounds, which were near 15% of everything screened. Calls come from the whole dose curve; as a rule, active = well fitted curve in the direction sought with a large enough effect; inconclusive = small, poorly fitted or top-dose-only effect, or another doubt; inactive = no such curve, though single readings can be large; an effect the other way counts as inactive or inconclusive.

Cc1cc2cc(C(=O)N(C)Cc3ccc4nsnc4c3)ccc2o1	none (no result: DT40 TDP1 no CPT, TDP1 cell CPT, VP16 counter, RORgamma inh, ELG1 DNA repair)
Cc1ccc(C(=O)C(Cl)C(=O)c2ccc(C)cc2)cc1	none (no result: DT40 TDP1 no CPT, TDP1 cell CPT, VP16 counter, RORgamma inh, ELG1 DNA repair)
O=C(Cn1nc2c(cc1=O)CCCC2)NCCN1CCOCC1	none (no result: DT40 TDP1 no CPT, TDP1 cell CPT, VP16 counter, RORgamma inh, ELG1 DNA repair)
Cc1ccc(S(=O)(=O)CCC(=O)Nc2nnc(-c3ccco3)o2)cc1	DT40 TDP1 no CPT inconclusive, TDP1 cell CPT inconclusive (no result: VP16 counter, RORgamma inh)
O=C(Nc1ccc(Cl)c(S(=O)(=O)N2CCOCC2)c1)c1ccccc1-c1ccc(C(F)(F)F)cc1	DT40 TDP1 no CPT 16µM, TDP1 cell CPT inconclusive, ELG1 DNA repair 23µM
Cc1cccc(N2CCN(Cc3ncc(-c4ccccc4)o3)CC2)c1C	none (no result: DT40 TDP1 no CPT, TDP1 cell CPT, VP16 counter, RORgamma inh, ELG1 DNA repair)
CCOC(=O)C1(CC2CCCCO2)CCN(S(=O)(=O)c2cccc(F)c2)CC1 (centres undefined)	none
Cn1cc(S(=O)(=O)N2CCCC2)cc1C(=O)Nc1ccc(C(F)(F)F)cc1	DT40 TDP1 no CPT inconclusive, TDP1 cell CPT 29µM (no result: VP16 counter, RORgamma inh, ELG1 DNA repair)
COc1cc(CCc2ccccc2)c(C(=O)O)c(O)c1CC=C(C)C	DT40 TDP1 no CPT 18µM, TDP1 cell CPT 23µM, 12-LOX inh inconclusive (no result: VP16 counter, RORgamma inh, ELG1 DNA repair)
CCN1C(=O)[C@H]2[C@@H](c3ccc(-c4ccc(C(C)=O)cc4)cc3)N[C@@](Cc3ccccc3)(C(=O)OC)[C@H]2C1=O	DT40 TDP1 no CPT inconclusive, TDP1 cell CPT 13µM (no result: VP16 counter, RORgamma inh)
CS(=O)(=O)c1ccc(CN2C[C@H](O)C[C@H]2c2nc(-c3cnccn3)no2)cc1	none (no result: DT40 TDP1 no CPT, TDP1 cell CPT, VP16 counter, RORgamma inh, ELG1 DNA repair)
CCNC(c1ccccc1)c1ccccc1	none (no result: DT40 TDP1 no CPT, TDP1 cell CPT, VP16 counter, RORgamma inh, ELG1 DNA repair)
CC(NC1CCN(Cc2ccccc2)CC1)c1ccc(F)cc1 (centres undefined)	DT40 TDP1 no CPT inconclusive, TDP1 cell CPT inconclusive, 12-LOX inh inconclusive
COc1cccc(CNc2nc3cc(C(C)=C(C)C)sc3c(=O)n2C)c1	DT40 TDP1 no CPT inconclusive, TDP1 cell CPT 18.4µM, 12-LOX inh 10µM (no result: VP16 counter, RORgamma inh, ELG1 DNA repair)
COc1ccc(-c2cn3c(n2)sc2cc(C(=O)N4CCCCC4)ccc23)cc1	DT40 TDP1 no CPT 21µM, TDP1 cell CPT inconclusive (no result: VP16 counter, RORgamma inh, ELG1 DNA repair)
Cc1cc(C)c(C(=O)C(C)OC(=O)Cc2n[nH]c(=O)c3ccccc23)cc1C (centres undefined)	DT40 TDP1 no CPT inconclusive, 12-LOX inh inconclusive
CCOc1ccc(CNC(=O)c2ccc3c(c2)sc2nc(-c4ccccc4)cn23)cc1	none (no result: VP16 counter, RORgamma inh, ELG1 DNA repair)
COc1ccc(C(=O)N[C@@H]2CCC[C@@H]2C(=O)NCc2ccccn2)cc1	none (no result: DT40 TDP1 no CPT, TDP1 cell CPT, VP16 counter, RORgamma inh, ELG1 DNA repair)
C[C@@H]1CN(C(=O)Cc2cc(F)cc(Cl)c2)CC[C@]1(C)O	none (no result: DT40 TDP1 no CPT, TDP1 cell CPT, VP16 counter, RORgamma inh, ELG1 DNA repair)
CC(=O)C1=C(O)C(=O)N(c2ccc(Br)cc2)C1c1ccc(Br)cc1 (centres undefined)	12-LOX inh 7.94µM
CC(O)CNc1nc2c(c(=O)n(C)c(=O)n2C)n1Cc1cccc(F)c1 (centres undefined)	none (no result: DT40 TDP1 no CPT, TDP1 cell CPT, VP16 counter, RORgamma inh, ELG1 DNA repair)
OC(c1ccc(Cl)c(Cl)c1)c1ncc(-c2ccc(C(F)(F)F)cc2)[nH]1 (centres undefined)	DT40 TDP1 no CPT 16.4µM, TDP1 cell CPT inconclusive (no result: VP16 counter, RORgamma inh, ELG1 DNA repair)
CC1CCCN(C(=O)c2cc(-c3cccs3)nc3ccccc23)C1 (centres undefined)	DT40 TDP1 no CPT 23µM, TDP1 cell CPT inconclusive, ELG1 DNA repair inconclusive (no result: VP16 counter, RORgamma inh)
CC1(C(=O)NCc2cccc(Cl)c2)Cc2c(-c3ccccc3)ccnc2O1 (centres undefined)	DT40 TDP1 no CPT 8.2µM, TDP1 cell CPT 16µM (no result: VP16 counter, RORgamma inh, ELG1 DNA repair)
COc1cccc(CNC(=S)NC2CC2)c1	RORgamma inh 10µM
Fc1cccc(NC(=S)Nc2cccc3ccccc23)c1	12-LOX inh inconclusive, ELG1 DNA repair inconclusive
CC[C@]12c3[nH]c4ccc(Cl)cc4c3CCN1C(=O)[C@@H](CC(=O)NCC13CC4CC(CC(C4)C1)C3)C[C@@H]2C(=O)N1CCN(C(=O)c2ccco2)CC1	DT40 TDP1 no CPT 13µM, TDP1 cell CPT inconclusive, 12-LOX inh inconclusive, ELG1 DNA repair 21µM (no result: VP16 counter, RORgamma inh)
C=CCNC(=O)CSc1nc2sc3c(c2c(=O)n1CCC)CCC3	DT40 TDP1 no CPT 14.6µM, TDP1 cell CPT inconclusive, RORgamma inh inconclusive, ELG1 DNA repair inconclusive
COc1ccccc1/C=C/CN1CCCC(CCC(=O)NCc2ccc(F)c(F)c2)C1 (centres undefined)	DT40 TDP1 no CPT inconclusive, TDP1 cell CPT inconclusive
